The target in test [1] is Protein kinase C gamma type (Homo sapiens) (UniProt P05129). The following applies: at 1 µM.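 Further: each value is an averaged percent inhibition of the enzyme.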
The target of test [2] is T1, Protein kinase C iota type (Homo sapiens) (UniProt P41743).
T1 sequence (whole entry): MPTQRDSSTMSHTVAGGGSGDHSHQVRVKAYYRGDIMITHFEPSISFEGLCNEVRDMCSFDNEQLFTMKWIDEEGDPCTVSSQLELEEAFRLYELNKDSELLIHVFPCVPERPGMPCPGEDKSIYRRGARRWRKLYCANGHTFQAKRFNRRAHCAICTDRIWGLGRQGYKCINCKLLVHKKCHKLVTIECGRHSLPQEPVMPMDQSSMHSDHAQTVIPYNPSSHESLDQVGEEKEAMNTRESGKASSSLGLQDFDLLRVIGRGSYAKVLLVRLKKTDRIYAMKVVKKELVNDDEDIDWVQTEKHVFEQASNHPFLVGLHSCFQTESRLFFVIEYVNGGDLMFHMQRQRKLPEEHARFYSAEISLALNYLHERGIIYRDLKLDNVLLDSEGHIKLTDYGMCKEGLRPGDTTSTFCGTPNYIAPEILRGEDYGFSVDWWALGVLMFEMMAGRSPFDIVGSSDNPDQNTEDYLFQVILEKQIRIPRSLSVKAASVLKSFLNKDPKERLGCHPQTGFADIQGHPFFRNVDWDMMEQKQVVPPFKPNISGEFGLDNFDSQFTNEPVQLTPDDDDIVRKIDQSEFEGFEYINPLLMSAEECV
The following applies: at 0.1 µM.

Test [3] concerns the target T1, Protein kinase C iota type (Homo sapiens). The following applies: at 1 µM.
For test [4], the target named is Protein kinase C theta type (Homo sapiens) (UniProt Q04759). The following applies: at 0.1 µM.
Chain of Protein kinase C theta type (Homo sapiens) (Q04759 whole entry, looked up): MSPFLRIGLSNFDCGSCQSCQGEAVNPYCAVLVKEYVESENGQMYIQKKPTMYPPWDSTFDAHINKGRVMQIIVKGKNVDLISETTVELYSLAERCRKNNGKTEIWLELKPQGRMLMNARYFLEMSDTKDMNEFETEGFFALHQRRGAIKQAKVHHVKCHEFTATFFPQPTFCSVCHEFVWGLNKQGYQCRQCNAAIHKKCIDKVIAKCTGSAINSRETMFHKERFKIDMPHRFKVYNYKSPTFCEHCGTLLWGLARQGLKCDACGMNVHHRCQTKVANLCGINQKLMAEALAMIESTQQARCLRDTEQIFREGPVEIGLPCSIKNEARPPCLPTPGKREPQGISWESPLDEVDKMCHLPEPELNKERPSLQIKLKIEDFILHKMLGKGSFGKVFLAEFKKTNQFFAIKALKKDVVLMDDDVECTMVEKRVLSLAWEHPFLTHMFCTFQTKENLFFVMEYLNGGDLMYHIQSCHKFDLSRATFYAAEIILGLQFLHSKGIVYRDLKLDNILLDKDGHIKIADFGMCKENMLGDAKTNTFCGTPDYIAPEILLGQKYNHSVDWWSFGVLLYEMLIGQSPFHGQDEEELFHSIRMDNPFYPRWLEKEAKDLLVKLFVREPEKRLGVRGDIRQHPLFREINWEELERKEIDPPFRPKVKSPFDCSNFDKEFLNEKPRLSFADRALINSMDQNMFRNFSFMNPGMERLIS
Test [5] shares this target. The following applies: at 1 µM.
Test [6] has as its target Protein kinase C beta type (Homo sapiens) (UniProt P05771). The following applies: at 0.1 µM.
Test [7] has the same target. The following applies: at 1 µM.
In test [8] the target is T2, Serine/threonine-protein kinase D1 (Homo sapiens) (UniProt Q15139).
T2 sequence (whole entry): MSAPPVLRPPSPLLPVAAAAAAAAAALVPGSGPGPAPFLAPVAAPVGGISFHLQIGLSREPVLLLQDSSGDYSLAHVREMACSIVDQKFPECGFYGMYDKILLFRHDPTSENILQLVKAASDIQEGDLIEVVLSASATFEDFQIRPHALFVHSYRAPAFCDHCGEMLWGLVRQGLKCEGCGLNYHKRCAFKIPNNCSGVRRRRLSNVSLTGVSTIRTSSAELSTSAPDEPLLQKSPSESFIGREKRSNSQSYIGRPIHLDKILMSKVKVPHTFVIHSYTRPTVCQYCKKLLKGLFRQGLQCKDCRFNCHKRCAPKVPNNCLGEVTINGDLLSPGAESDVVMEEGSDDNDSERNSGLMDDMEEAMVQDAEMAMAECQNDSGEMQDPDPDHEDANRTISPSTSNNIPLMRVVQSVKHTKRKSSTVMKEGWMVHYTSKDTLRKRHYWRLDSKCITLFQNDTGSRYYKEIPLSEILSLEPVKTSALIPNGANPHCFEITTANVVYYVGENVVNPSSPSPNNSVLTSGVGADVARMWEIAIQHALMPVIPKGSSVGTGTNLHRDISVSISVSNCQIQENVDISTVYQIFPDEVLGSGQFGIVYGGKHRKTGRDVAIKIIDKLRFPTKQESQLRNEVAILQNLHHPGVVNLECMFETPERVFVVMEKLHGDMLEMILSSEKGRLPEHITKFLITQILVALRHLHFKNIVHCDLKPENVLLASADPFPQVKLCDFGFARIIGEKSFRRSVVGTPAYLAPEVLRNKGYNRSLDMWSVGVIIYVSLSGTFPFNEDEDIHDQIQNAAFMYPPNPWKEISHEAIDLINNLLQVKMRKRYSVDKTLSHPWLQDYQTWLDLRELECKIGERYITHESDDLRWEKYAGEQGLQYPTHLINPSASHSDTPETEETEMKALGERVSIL
The following applies: at 0.1 µM.

Test [9] deals with T2, Serine/threonine-protein kinase D1 (Homo sapiens). The following applies: at 1 µM.
In test [10] the target is T3, Serine/threonine-protein kinase D2 (Homo sapiens) (UniProt Q9BZL6).
T3 sequence (whole entry): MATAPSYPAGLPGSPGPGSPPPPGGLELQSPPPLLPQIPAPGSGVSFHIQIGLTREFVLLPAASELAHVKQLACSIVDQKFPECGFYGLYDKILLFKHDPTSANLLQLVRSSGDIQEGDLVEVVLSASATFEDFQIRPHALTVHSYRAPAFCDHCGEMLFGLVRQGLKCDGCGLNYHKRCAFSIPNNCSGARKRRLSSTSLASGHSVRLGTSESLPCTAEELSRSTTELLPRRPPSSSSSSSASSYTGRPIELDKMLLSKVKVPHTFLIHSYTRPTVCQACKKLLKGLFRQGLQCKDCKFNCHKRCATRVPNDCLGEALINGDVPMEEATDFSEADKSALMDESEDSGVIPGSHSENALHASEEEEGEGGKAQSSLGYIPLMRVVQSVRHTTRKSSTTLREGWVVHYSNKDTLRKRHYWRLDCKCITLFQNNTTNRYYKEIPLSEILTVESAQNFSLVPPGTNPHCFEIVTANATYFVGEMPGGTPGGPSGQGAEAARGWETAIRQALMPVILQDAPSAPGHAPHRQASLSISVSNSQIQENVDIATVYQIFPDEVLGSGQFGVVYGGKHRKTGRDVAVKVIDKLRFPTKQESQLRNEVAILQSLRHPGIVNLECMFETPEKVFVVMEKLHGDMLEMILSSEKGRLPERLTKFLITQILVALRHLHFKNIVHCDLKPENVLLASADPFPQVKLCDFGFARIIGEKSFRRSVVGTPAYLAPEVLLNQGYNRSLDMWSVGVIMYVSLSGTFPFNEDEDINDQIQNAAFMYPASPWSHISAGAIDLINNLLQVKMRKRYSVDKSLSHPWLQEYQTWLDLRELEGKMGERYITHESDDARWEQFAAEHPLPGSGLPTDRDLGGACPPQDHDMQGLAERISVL
The following applies: at 0.1 µM.

Test [11] has as its target T3, Serine/threonine-protein kinase D2 (Homo sapiens). The following applies: at 1 µM.
For test [12], the target named is T4, Serine/threonine-protein kinase D3 (Homo sapiens) (UniProt O94806).
T4 sequence (whole entry): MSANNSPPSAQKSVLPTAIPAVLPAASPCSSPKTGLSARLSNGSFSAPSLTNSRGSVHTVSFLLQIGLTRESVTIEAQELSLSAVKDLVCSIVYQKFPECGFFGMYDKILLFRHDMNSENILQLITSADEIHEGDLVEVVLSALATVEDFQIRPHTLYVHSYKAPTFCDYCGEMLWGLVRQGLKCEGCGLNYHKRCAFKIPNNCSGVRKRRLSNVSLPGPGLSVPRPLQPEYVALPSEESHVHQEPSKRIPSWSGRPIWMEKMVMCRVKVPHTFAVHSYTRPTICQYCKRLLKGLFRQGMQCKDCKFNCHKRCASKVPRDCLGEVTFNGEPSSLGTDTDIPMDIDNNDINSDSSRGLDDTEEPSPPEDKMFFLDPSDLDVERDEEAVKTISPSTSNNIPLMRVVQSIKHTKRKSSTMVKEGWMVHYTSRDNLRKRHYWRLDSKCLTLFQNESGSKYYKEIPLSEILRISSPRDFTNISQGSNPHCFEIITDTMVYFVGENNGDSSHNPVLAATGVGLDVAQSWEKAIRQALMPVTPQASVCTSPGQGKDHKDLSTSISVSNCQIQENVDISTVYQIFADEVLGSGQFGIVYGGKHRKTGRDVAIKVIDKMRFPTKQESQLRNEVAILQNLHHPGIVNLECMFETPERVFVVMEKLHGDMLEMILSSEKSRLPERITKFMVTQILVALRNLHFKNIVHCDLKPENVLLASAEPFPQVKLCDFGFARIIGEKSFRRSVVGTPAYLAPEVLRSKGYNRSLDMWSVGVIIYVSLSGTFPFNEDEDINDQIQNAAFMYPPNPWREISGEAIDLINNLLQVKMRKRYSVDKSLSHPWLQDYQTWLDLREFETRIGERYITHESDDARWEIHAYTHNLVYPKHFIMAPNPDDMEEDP
The following applies: at 0.1 µM.

Test [13] has as its target T4, Serine/threonine-protein kinase D3 (Homo sapiens). The following applies: at 1 µM.
For test [14], the target named is T5, cGMP-dependent protein kinase 1 (Homo sapiens) (UniProt Q13976).
T5 sequence (whole entry): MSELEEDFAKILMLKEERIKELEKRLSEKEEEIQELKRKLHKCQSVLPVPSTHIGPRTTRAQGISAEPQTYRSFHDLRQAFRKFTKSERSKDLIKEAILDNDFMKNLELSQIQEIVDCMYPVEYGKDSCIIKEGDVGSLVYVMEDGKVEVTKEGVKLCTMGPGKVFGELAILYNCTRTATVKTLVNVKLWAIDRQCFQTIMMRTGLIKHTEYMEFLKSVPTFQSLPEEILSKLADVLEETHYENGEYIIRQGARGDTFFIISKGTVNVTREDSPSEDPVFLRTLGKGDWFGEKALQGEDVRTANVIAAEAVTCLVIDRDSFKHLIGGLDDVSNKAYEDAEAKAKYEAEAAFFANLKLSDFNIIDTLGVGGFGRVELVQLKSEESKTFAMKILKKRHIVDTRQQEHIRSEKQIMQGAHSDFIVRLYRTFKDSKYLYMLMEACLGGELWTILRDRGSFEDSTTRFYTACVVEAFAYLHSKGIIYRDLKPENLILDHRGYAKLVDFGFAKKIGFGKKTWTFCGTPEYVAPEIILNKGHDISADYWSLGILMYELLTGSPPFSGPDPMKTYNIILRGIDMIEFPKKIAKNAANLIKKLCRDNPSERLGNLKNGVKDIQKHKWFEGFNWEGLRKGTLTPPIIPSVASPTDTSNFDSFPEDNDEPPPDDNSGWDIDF
The following applies: at 0.1 µM.

In test [15] the target is T5, cGMP-dependent protein kinase 1 (Homo sapiens). The following applies: at 1 µM.
The target in test [16] is T6, cGMP-dependent protein kinase 2 (Homo sapiens) (UniProt Q13237).
T6 sequence (whole entry): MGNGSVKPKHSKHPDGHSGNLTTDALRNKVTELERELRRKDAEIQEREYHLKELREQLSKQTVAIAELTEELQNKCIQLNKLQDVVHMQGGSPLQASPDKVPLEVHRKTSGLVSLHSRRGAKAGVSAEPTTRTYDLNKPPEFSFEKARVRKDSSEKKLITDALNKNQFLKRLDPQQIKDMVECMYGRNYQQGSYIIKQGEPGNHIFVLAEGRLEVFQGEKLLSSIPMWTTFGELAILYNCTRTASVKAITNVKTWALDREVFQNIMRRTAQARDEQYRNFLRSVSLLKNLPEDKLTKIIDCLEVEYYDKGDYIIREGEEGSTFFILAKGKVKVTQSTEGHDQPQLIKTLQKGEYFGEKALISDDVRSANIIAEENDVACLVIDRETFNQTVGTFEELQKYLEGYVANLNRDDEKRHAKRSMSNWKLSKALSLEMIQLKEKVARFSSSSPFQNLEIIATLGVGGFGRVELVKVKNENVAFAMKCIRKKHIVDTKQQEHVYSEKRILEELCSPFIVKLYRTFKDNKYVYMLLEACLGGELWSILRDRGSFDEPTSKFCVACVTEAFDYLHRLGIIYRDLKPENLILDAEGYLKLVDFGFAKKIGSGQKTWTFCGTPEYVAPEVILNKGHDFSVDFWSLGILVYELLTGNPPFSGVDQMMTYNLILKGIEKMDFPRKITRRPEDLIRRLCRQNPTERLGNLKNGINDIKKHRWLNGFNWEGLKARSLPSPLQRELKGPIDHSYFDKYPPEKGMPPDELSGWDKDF
The following applies: at 0.1 µM.

The target in test [17] is T6, cGMP-dependent protein kinase 2 (Homo sapiens). The following applies: at 1 µM.
Test [18] concerns the target T7, cAMP-dependent protein kinase catalytic subunit PRKX (Homo sapiens) (UniProt P51817).
T7 sequence (whole entry): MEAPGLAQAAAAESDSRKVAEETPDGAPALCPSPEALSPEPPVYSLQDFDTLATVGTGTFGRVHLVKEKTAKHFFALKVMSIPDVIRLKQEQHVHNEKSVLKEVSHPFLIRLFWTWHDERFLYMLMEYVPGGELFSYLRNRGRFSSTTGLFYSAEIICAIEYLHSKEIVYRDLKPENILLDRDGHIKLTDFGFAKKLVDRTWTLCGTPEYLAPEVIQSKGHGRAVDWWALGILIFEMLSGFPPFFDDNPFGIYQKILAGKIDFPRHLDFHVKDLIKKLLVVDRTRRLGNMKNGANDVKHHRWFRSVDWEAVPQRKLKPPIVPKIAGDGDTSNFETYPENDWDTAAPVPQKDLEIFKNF
The following applies: at 0.1 µM.

The target in test [19] is T7, cAMP-dependent protein kinase catalytic subunit PRKX (Homo sapiens). The following applies: at 1 µM.
Test [20] addresses Rho-associated protein kinase 1 (Homo sapiens) (UniProt Q13464). The following applies: at 0.1 µM.

The structures appear in SMILES notation.

Chain of Protein kinase C beta type (Homo sapiens) (P05771 2-671 limits assumed): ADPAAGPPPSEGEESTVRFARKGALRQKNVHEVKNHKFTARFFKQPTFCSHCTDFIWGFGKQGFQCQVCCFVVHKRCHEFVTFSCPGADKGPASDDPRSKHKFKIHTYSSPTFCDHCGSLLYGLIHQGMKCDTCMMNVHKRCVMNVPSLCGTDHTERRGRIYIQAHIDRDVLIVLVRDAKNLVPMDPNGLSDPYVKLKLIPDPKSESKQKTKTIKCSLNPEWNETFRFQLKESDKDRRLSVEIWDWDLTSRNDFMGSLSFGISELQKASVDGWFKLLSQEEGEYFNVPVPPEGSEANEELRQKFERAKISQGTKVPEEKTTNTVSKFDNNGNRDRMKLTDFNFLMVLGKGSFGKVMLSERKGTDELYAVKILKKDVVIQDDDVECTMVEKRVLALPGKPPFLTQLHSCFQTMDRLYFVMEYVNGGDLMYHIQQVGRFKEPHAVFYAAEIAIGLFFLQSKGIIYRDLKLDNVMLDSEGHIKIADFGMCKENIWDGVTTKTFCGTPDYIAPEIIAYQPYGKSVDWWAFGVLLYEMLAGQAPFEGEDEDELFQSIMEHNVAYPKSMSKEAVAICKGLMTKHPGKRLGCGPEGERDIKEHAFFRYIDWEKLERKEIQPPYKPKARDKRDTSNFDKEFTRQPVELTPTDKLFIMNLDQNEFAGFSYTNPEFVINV
Chain of Rho-associated protein kinase 1 (Homo sapiens) (Q13464 2-1354 limits assumed): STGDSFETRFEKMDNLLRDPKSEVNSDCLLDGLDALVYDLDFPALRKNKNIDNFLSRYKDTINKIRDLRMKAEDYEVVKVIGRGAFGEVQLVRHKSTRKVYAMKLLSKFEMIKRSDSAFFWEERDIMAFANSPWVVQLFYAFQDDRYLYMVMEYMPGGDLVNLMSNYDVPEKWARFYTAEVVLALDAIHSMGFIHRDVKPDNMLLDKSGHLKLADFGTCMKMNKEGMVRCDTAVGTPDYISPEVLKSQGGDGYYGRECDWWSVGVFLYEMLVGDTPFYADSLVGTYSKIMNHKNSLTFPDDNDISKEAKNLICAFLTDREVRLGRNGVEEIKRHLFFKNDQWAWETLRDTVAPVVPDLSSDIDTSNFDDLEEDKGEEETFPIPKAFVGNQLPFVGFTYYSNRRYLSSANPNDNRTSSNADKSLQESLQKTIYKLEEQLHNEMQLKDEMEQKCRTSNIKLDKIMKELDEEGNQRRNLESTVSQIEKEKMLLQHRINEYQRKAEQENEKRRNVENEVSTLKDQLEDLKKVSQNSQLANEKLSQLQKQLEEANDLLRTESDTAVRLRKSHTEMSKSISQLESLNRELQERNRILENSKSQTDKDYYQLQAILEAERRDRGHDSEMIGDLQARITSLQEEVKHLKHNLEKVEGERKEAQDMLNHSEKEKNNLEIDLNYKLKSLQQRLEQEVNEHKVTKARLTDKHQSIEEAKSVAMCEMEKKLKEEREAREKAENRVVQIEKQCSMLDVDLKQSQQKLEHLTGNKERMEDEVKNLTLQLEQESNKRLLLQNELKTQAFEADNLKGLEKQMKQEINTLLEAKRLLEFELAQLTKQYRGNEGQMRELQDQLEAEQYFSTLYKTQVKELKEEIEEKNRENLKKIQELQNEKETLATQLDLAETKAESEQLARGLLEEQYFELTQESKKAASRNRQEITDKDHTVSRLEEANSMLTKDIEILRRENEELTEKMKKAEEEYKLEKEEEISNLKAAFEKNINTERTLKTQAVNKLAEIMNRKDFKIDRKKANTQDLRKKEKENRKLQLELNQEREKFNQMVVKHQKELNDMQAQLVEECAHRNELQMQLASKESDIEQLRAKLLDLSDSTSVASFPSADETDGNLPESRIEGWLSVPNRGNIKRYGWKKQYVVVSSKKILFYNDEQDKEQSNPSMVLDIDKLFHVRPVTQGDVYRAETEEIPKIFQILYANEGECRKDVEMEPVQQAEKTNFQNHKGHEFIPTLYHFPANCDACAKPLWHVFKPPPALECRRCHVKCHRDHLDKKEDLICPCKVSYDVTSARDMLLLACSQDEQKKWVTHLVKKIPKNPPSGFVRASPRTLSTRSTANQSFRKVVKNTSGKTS

What is called inhibition is the change of the read-out against control, counted positive when it falls. For `CC(C)(CO)CNC(=O)c1ccc2c(c1)/C(=N/Nc1ccc(S(N)(=O)=O)cc1)C(=O)N2`, the inhibition is 3.43% in test [1]; -0.53% in test [2]; -0.82% in test [3]; 0.56% in test [4]; 0.9% in test [5]; 0.36% in test [6]. The inhibition in [7] worked out at 1.12%; in test [8], 0.49%; in [9], 13.9%; in [10], 0.9%; in test [11] it was 11.8%; in [12] it was 0.07%. Moreover, the inhibition in test [13] came to 9.82%; in [14] it was 0.66%; in [15], 11.8%; in [16], 2.6%; in test [17] it was 22%; in test [18], 0.91%. In addition, the results for the inhibition in [19] and in test [20] were 3.07% and 0.33%, respectively.

With `COc1ccc2[nH]c3c4[nH]c5ccc(OC)cc5c4c4c(c3c2c1)C(=O)NC4=O`, the inhibition in test [1] turned out to be 11.7%; in [2] it was 0.72%; in [3] it was 0.15%; in test [4], 4.69%; in [5], 20.9%; in [6], 3.68%. The inhibition in [7] was 12.9%; in [8], 5.02%; in test [9], 27%; in [10] it was 8.15%; in [11], 45.9%; in [12], 5.31%. Besides, the inhibition in test [13] came out at 14.4%; in test [14], 6.13%; in test [15], 35%; in [16], 69.5%; in test [17], 72.5%; in [18], 9.07%. The inhibition in test [19] was 46%; in test [20], 1.15%.

Source of the values: ChEMBL document CHEMBL1961873, “Compounds: GSK PKIS; Assays: Nanosyn kinase panel” (2012).
